The values that follow come from PubChem BioAssay AID1745853 (National Center for Advancing Translational Sciences (NCATS), 2022).

What all share (assay): Primary Screen for Target Class Profiling of Small Molecule Inhibitors of Methyltransferases
For test [1], the target named is Catechol O-methyltransferase (Homo sapiens) (UniProt P21964). As to conditions: purified enzyme, MTase-Glo SAH luminescence; activity change, negative = inhibition: at 40 µM, stronger effect = lower value; outcome: 40 uM. The source says: (§1) PI: Matthew D. Hall Ph.D. and Quinlin M. Hanson Ph.D.
Chain of Catechol O-methyltransferase (Homo sapiens) (P21964 whole entry, looked up): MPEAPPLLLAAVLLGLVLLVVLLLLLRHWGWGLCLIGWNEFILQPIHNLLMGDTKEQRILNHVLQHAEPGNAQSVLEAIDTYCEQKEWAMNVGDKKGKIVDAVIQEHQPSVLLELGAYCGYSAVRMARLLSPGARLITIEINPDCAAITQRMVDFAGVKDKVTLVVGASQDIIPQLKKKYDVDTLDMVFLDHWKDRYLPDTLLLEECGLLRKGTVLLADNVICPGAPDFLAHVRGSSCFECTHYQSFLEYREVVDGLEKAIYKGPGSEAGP
(§2) National Center for Advancing Translational Sciences (NCATS)
(§3) National Institute of Health (NIH), Rockville, MD
(§4) Target class profiling (TCP) is a chemical biology approach amenable to investigating understudied biological targets. TCP is achieved by developing a generalizable assay platform and applying it to screen a curated set of compound libraries against representative members of a target class. Small molecule methyltransferases (SMMTase) are a subclass of methyltransferase that act on metabolites to modulate signaling pathways, metabolize xenobiotics, or balance the available methyl pool. We screened four curated libraries totaling 27,574 unique compounds against the SMMTases nicotinamide N-methyltransferase (NNMT), phenylethanolamine N-methyltransferase (PNMT), histamine N-methyltransferase (HNMT), glycine N-methyltransferase (GNMT), catechol O-methyltransferase (COMT), and guanidinoacetate N-methyltransferase (GAMT). The data generated by this TCP can be leveraged for informed tool molecule development. For example, in the associated publication we identified a chemotype of HNMT-selective inhibitors. Additionally, we identified a putative SMMTase-selective inhibitor with potential as a tool molecule for studying broader methyltransferase biology.
(§5) High-through put screening assays were developed at the National Center for Advancing Translational Science (NCATS) for the enzymes NNMT, PNMT, HNMT, GNMT, COMT, and GAMT. Enzymatic activity was measured as a function of SAM cofactor conversion using the MTase Glo kit (Promega) for all enzymes. All assays were performed in 1536-well format with substrates and SAM concentrations at KM values. Enzyme concentration and assay timing were optimized for 10-20% SAM conversion. Initial screening of 27,574 compounds was done as single-point assays using the highest compound concentration (40 uM). […] These compounds were replated in 11-point dose response and assayed against NNMT, PNMT, HNMT, GNMT, COMT, GAMT, and a counter-assay. The IC50 and efficacy (maximal response) values were determined for each dose-response curve. These values are also accounted for in the area under the curve (AUC) values.
(§6) PROTOCOL TABLE (as described by Inglese J, Shamu CE and Guy RK. 2007)
(§7) SEQUENCE No. (e.g., 1, 2, 3, etc.); […] (e.g., Cells, Incubation, Reagent, etc.); VALUE; DESCRIPTION.
(§8) 1; Reagent; 2 uL; SMMTase Enzyme (2x) in reaction buffer, columns 1- 48.
(§9) 2; Reagent; 1 uL; SAM (4x) in reaction buffer, columns 1-48.
(§10) 3; Controls; 23 nL; DMSO in column 4; sinefungin in DMSO (0 uM - 40 uM) in 7-point 1:2 dilution series (n = 2) in column 2.
(§11) 4; Compounds; 23 nL; Columns 5-48.
(§12) 5; Reagent; 1 uL; Substrate (4x) in reaction buffer, columns 2-48.
(§13) 6; Time; 20-30 min; Incubation.
(§14) 7; Reagent; 1 uL; MTase-Glo reagent (5X), columns 1-48.
(§15) 8; Time; 30 min; Incubation.
(§16) 9; Reagent; 5 uL; MTase-Glo Detection reagent, columns 1-48.
(§17) 10; Time; 30 min; Incubation, luminescence evolution.
(§18) 11; Detection; Luminescence; ViewLux uHTS Microplate Imager (PerkinElmer).
(§19) NOTES (numbers refer to Sequence numbers above)
(§20) 1, 2, 5. White Medium Binding Greiner 1536-well plates (Cat #789175-F, Greiner Bio-One, Monroe, NC); Reaction buffer: 50 mM Tris, pH 8.0, 3 mM MgCl2, 1 mM EDTA, 50 mM NaCl, 1 mM DTT, and 0.1 mg/mL BSA. Evaporation was prevented by covering assay plates with metal lids containing holes to allow gas diffusion.
(§21) 1. Six SMMTase were profiled: HNMT, GNMT, PNMT, COMT, NNMT, GAMT
(§22) 5. The corresponding substrate was used for each enzyme: HNMT - 5.3 uM Histamine; GNMT - >500 uM Glycine; PNMT - 16.2 uM Norephinephrine; COMT - 13.7 uM Norephinephrine; NNMT - 3.8 uM Nicotinamide; GAMT - 2.5 uM Guanidinoacetate.6, 8, 10. Room temperature
(§23) 6. Final reaction conditions: 10 nM COMT, 5 uM SAM, 15 uM norepinephrine, 50 mM Tris, pH 8.0, 3 mM MgCl2, 1 mM EDTA, 50 mM NaCl, 1 mM DTT, and 0.1 mg/mL BSA; refer to tables 2 and S1 for specific timing.
8. […]

Test [2] deals with Glycine N-methyltransferase (Homo sapiens) (UniProt Q14749). The following applies: purified enzyme, MTase-Glo SAH luminescence; measured here: GNMT inhibition; at 40 µM; stronger effect = lower value.
Chain of Glycine N-methyltransferase (Homo sapiens) (Q14749 whole entry, looked up): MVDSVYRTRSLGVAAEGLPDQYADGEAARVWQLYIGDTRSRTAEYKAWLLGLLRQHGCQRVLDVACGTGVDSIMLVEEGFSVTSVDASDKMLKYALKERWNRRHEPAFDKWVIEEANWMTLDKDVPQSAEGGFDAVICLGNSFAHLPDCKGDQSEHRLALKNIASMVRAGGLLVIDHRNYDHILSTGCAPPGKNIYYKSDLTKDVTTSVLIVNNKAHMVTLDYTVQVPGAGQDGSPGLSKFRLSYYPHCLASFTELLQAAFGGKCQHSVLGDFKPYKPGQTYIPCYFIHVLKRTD
Source text: as §1, §2, §3, §4, §5, §6, §7, §8, §9, §10, §11, §12, §13, §14, §15, §16, §17, §18, §19, §20, §21, §22, §23
8. […]

The target in test [3] is Guanidinoacetate N-methyltransferase (Homo sapiens) (UniProt Q14353). The following applies: purified enzyme, MTase-Glo SAH luminescence; measured here: GAMT inhibition; at 40 µM; stronger effect = lower value.
Source text: as §1, §2, §3, §4, §5, §6, §7, §8, §9, §10, §11, §12, §13, §14, §15, §16, §17, §18, §19, §20, §21, §22, §23
8. […]

Test [4] concerns the target Histamine N-methyltransferase (Homo sapiens) (UniProt P50135). As to conditions: purified enzyme, MTase-Glo SAH luminescence; measured here: HNMT inhibition; at 40 µM; stronger effect = lower value.
Source text: as §1, §2, §3, §4, §5, §6, §7, §8, §9, §10, §11, §12, §13, §14, §15, §16, §17, §18, §19, §20, §21, §22, §23
8. […]

In test [5] the target is Nicotinamide N-methyltransferase (Homo sapiens) (UniProt P40261). As to conditions: purified enzyme, MTase-Glo SAH luminescence; measured here: NNMT inhibition; at 40 µM; stronger effect = lower value.
Chain of Nicotinamide N-methyltransferase (Homo sapiens) (P40261 whole entry, looked up): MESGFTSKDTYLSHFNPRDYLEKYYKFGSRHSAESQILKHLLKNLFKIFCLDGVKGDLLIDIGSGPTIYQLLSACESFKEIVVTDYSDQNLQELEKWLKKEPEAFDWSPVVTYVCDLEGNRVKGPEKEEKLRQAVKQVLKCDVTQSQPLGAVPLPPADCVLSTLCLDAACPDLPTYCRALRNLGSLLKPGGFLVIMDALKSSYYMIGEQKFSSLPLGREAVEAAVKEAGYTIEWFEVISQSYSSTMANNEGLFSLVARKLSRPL
Source text: as §1, §2, §3, §4, §5, §6, §7, §8, §9, §10, §11, §12, §13, §14, §15, §16, §17, §18, §19, §20, §21, §22, §23
8. […]

The target in test [6] is Phenylethanolamine N-methyltransferase (Homo sapiens) (UniProt P11086). As to conditions: purified enzyme, MTase-Glo SAH luminescence; measured here: PNMT inhibition; at 40 µM; stronger effect = lower value.
Chain of Phenylethanolamine N-methyltransferase (Homo sapiens) (P11086 whole entry, looked up): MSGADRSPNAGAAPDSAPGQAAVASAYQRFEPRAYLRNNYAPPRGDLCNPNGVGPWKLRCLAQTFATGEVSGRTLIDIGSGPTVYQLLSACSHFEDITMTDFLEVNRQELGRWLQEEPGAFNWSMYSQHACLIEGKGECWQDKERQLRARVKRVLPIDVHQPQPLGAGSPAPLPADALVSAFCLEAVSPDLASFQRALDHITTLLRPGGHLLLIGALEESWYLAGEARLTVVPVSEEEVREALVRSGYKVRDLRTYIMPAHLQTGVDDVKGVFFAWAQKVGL
Source text: as §1, §2, §3, §4, §5, §6, §7, §8, §9, §10, §11, §12, §13, §14, §15, §16, §17, §18, §19, §20, §21, §22, §23
8. […]

“And” between values parts separate entries of the source, which are not always exact repeats. Identical values can stand only once. The campaign covered roughly 25,000 compounds. About 970 (3.9%) were called active. About 8% were inconclusive and are not listed. The rule behind the calls is not given here. For the sample, actives were picked, then their nearest neighbours and some compounds at random.
% is set by controls: 0 for no effect and ±100 for the full control effect.

Chain of Histamine N-methyltransferase (Homo sapiens) (P50135 whole entry, looked up): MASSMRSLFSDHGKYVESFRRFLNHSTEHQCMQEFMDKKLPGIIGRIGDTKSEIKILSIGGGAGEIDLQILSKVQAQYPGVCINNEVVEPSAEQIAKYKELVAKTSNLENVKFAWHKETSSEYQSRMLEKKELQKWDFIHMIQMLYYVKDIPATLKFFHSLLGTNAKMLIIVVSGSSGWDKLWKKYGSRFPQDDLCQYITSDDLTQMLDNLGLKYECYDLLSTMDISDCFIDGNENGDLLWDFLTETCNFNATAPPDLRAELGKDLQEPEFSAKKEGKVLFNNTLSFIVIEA

For `COC1CCN(CC2CCCCCN2C(=O)NCc2ccc(F)cc2)CC1` (configuration not stated), the activity change, negative = inhibition is 0.269% (inactive) in test [1]; -0.541% in test [2]; -1.47% in test [3]; 0.992% in test [4]; 0.892% in test [5]; -1.43% in test [6].
For `CCCC1c2ccc(C)n2CCN1C(=O)Nc1ccc(OCC)cc1` (configuration not stated), the activity change, negative = inhibition was 1.32% (inactive) in test [1]; 1.56% in test [2]; 0% in test [3]; -0.12% in test [4]; 2.78% in test [5]; 1.21% in test [6].
For the molecule `O=C(NCc1cc2n(n1)CCCN(C1CCCCC1)C2)c1cccc(F)c1`, the activity change, negative = inhibition in test [1] is -1.85% (inactive); in test [2] it was -1.07%; in test [3], -0.04%; in test [4], -13%; in test [5], -2.3%; in test [6], 3.54%.
In the case of `Cc1cccc(CCNC(=O)c2cc3n(n2)CC(C)(C(=O)NCc2ccccc2)N(C)C3=O)c1` (configuration not stated), the activity change, negative = inhibition in test [1] is 0.858% (inactive); in test [2] it was 3.01%; in test [3] it was 0.251%; in test [4] it was 3.89%; in test [5], 3.49%; in test [6] it was 1.3%.
In the case of `COC(=O)c1ncn2c1C(=O)N(Cc1cc(OC)ccc1OC)C(C)(C(=O)NCc1ccccc1)C2` (configuration not stated), the activity change, negative = inhibition in test [1] is -9.56% (inactive); in test [2], -4.3%; in test [3] it was 3.99%; in test [4], -2.02%; in test [5] it was -4.11%; in test [6] it was -4.82%.
With `Cc1cc(Nc2cc(CN3CCOCC3)c3nc(C)c(Cc4ccc(Cl)cc4F)n3n2)n[nH]1`, the activity change, negative = inhibition in test [1] was -59.4% (active) and -59.9% (active); in test [2] it was -74.4% and -69.1%; in test [3], -49%; in test [4], -62.1% and -80.8%; in test [5] it was -98.7% and -69.4%; in test [6], -114% and -64.4%.
For `CCC(=O)N1Cc2ccccc2OC2(CCN(C(C)C)CC2)C1`, the activity change, negative = inhibition in test [1] was -1.54% (inactive); in test [2], -3.35%; in test [3], -0.819%; in test [4] it was 0.171%; in test [5] it was -3.98%; in test [6] it was -4.26%.
Take `COCCn1c2c(c(=O)n1-c1ccccc1)CCN(Cc1cccc(C#N)c1)C2`: the activity change, negative = inhibition in test [1] was -2.46% (inactive); in test [2], -6.45%; in test [3] it was -6.81%; in test [4], -9.66%; in test [5], -7.68%; in test [6], -4.57%.
Turning to `COc1ccc(C(=O)N2CCC3(CC2)CCC(O)(CN(C)C)CC3)cc1OC`, the activity change, negative = inhibition is 2.82% (inactive) in test [1]; -0.206% in test [2]; -1.89% in test [3]; -18.9% in test [4]; -5.54% in test [5]; -1.06% in test [6].
With `O=C(CCc1nnc2n(Cc3ccc(Cl)cc3)c(=O)c3ccccc3n12)N1CCN(Cc2ccccc2)CC1`, the activity change, negative = inhibition is -0.522% (inactive) in test [1]; -14.1% in test [2]; 0.869% in test [3]; -6.5% in test [4]; -18.2% in test [5]; -7.88% in test [6].
For `CC(C)Cn1c(=O)c2ccccc2n2c(=O)n(Cc3ccccc3Cl)nc12`, the activity change, negative = inhibition in test [1] is 3.16% (inactive); in test [2], 2.72%; in test [3] it was 1.02%; in test [4] it was 6.97%; in test [5], -2.52%; in test [6], 3.52%.
Regarding `C=Cc1ccc(Cn2nc3n(CC(C)C)c(=O)c4ccc(C(=O)NC(C)CC)cc4n3c2=O)cc1` (configuration not stated), the activity change, negative = inhibition is 2.79% (inactive) in test [1]; 4.48% in test [2]; 0% in test [3]; 10.7% in test [4]; -0.533% in test [5]; 5.38% in test [6].
